The values that follow come from PubChem BioAssay (EPA / NIEHS).

Structures are written as SMILES. Inconclusive results are not listed. Activity calls are given as the source filed them. The calls were made as follows: active = hit-call score of the fitted dose curve at least 0.9, where 1 is the maximum; inconclusive = response in the unintended direction; inactive = score below 0.9.

System in the first experiment: not listed separately
Put plainly: ACEA_ER_AUC_viability: ACEA Biosciences xCELLigence Real-Time Cell Analysis on Estrogen Receptor Agonism for Viability (AID 2283782).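 Also: hit means loss of impedance signal meaning reduced cell growth or viability.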 An outline of the steps: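 Continuous-exposure impedance cell analysis uses T-47D cells in charcoal-stripped serum, eight 1:4 dilutions topping at 100 uM final, biological duplicate. Area under the growth curve at 80 h is fitted against DMSO baseline.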
As for `CN(C)CCOCCN(C)C`, the molecule was called inactive.

The term AC50 denotes the concentration giving half of the maximal activity seen. Regarding `CC(C)=CCC[C@](C)(O)[C@@H]1CC=C(C)CC1`, the concentration at half-maximal activity (AC50) was 84.5 µM (active).

`C[Si](O[Si](C)(C)C)O[Si](C)(C)C`: the call was inactive.

Take `CC1CC(OC(=O)c2ccccc2O)CC(C)(C)C1` (stereo not given): the AC50 was 78.4 µM (active).

`COC(=O)c1ccc(C)cc1`: the molecule was called inactive.

`CCCC(C)C=O` (stereo not given): the AC50 is 20.8 µM (active).

As for `NCCCN1CCOCC1`, the molecule was called inactive.

Turning to `O=C[C@@H](O)[C@H](O)[C@H](O)CO`, the outcome was inactive.

As for `CC1CCC(C(C)(C)O)CC1` (stereo not given), the molecule was called inactive.

In the case of `CCC/C=C/C=O`, the outcome was inactive.

For `BrC1CCC(Br)C(Br)CCC(Br)C(Br)CCC1Br` (stereo not given), the AC50 is 8.63 µM (active).

Take `O=Nc1ccc(Nc2ccccc2)cc1`: the AC50 is 11.1 µM (active).

Consider `CCCCCC(=O)OCCc1ccccc1`, for which the half-maximal activity concentration (AC50) was 78.9 µM (active).

For the molecule `C=CCOC(=O)CCC1CCCCC1`, the AC50 was 75.5 µM (active).

As for `CC(C)=CCCC(C)CC=O` (stereo not given), the outcome was inactive.

With `CCCCCCCCCCCCCOS(=O)(=O)O`, the half-maximal activity concentration (AC50) was 73.8 µM (active).

In the case of `O=C(Cl)c1cccc(C(=O)Cl)c1`, the molecule was classed as inactive.

For the molecule `OCc1cccnc1`, the molecule was called inactive.

`CCCCc1ccc(N)cc1`: the molecule was classed as inactive.

Turning to `CC(=O)C=CC1=C(C)CCCC1(C)C`, the outcome was inactive.

Turning to `OCCOCCOCCOCCO`, the molecule was called inactive.

On to `CCCCN`, for which the AC50 was 45.1 µM (active).

Regarding `c1ccc(CCCc2ccccn2)cc1`, the result was inactive.

As for `NCCCCCCN`, the result was inactive.

Regarding `CCCCCCCCCCCCCCCC(=O)OC[C@H](O)[C@H]1OC(=O)C(O)=C1O`, the AC50 is 39.2 µM (active).

With `c1ccc2[nH]ccc2c1`, the molecule was called inactive.

For `CC(=O)OCCOC(C)=O`, the molecule was classed as inactive.

Turning to `CC(C)=CCCC(C)=CCCC(C)=CCO`, the half-maximal activity concentration (AC50) was 84.2 µM (active).

For another experiment, the target named is AR (gene 367) (UniProt P10275). Put plainly: ACEA_AR_agonist_80hr: ACEA Biosciences xCELLigence Real-Time Cell Analysis on Androgen Receptor Agonism for Proliferation (AID 2283783).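 Also: hits increase impedance growth signal above DMSO baseline.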 The procedure, abridged: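 Real-time cell-growth kinetics were recorded by electrode impedance in 22Rv1 cells exposed to test chemicals up to 100 uM final; the 80 h timepoint served as the readout, fitted upward relative to DMSO controls, in biological duplicate.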
AR (gene 367), sequence (P10275 whole entry, looked up): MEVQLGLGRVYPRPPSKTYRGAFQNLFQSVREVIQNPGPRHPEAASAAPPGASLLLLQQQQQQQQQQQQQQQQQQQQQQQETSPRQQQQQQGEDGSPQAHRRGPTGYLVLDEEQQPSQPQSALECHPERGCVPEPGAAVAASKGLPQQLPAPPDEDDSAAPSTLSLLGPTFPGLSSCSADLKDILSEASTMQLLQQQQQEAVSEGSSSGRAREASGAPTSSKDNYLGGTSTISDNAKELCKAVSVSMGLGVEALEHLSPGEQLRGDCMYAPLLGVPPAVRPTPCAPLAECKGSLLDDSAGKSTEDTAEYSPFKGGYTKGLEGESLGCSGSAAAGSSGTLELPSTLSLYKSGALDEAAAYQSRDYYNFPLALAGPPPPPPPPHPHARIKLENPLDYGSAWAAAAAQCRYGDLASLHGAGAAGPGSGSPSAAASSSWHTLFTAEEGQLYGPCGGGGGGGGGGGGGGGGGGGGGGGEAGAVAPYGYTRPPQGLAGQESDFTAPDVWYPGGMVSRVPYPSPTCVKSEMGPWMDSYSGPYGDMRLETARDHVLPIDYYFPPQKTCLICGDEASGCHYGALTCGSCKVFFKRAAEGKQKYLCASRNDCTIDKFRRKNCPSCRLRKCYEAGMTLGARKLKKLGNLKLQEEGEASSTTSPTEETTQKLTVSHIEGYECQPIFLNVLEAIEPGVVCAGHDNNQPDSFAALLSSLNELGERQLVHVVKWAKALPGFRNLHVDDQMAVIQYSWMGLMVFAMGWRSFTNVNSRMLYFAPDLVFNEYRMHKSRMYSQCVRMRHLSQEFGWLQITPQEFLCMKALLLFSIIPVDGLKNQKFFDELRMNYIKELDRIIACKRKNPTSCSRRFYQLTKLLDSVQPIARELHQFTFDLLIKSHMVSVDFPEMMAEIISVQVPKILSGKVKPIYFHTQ
As to `C[Si](O[Si](C)(C)C)O[Si](C)(C)C`, the call was inactive.

On to `O=c1cc(-c2ccccc2)oc2cc(O)cc(O)c12`, for which the concentration at half-maximal activity (AC50) is 0.0729 µM (active).

On to `O=Nc1ccc(Nc2ccccc2)cc1`, for which the result was inactive.

As for `CCCOCC(C)O` (stereo not given), the call was inactive.

In the case of `CCCCCCCCCCCCCOS(=O)(=O)O`, the result was inactive.

The target in another experiment is AR (gene 367) (UniProt P10275). Put plainly: ACEA_AR_antagonist_80hr: ACEA Biosciences xCELLigence Real-Time Cell Analysis on Androgen Receptor Antagonism for Proliferation (AID 2283787).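 Also: 22Rv1 human prostate cancer cells with growth followed by electrical impedance; hits lower the impedance growth signal relative to DMSO.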 The procedure, abridged:
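Using 22Rv1 cells held in assay medium, we dosed compounds (100 uM maximum final, 1:4 serial, eight points, 0.5% DMSO at top) and recorded cell-electrode impedance; the 80 hr timepoint was analyzed against DMSO.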
Regarding `C[Si](O[Si](C)(C)C)O[Si](C)(C)C`, the outcome was inactive.

On to `COc1ccc(O)cc1`, for which the molecule was called inactive.

`NCCCN1CCOCC1`: the result was inactive.

For `O=c1cc(-c2ccccc2)oc2cc(O)cc(O)c12`, the result was inactive.

Take `O=C[C@@H](O)[C@H](O)[C@H](O)CO`: the molecule was classed as inactive.

Take `CCC/C=C/C=O`: the outcome was inactive.

As for `BrC1CCC(Br)C(Br)CCC(Br)C(Br)CCC1Br` (stereo not given), the molecule was classed as inactive.

On to `O=Nc1ccc(Nc2ccccc2)cc1`, for which the molecule was called inactive.

For the molecule `CCN(CC)c1ccc(C(=C2C=CC(=[N+](CC)CC)C=C2)c2ccc(S(=O)(=O)O)cc2S(=O)(=O)[O-])cc1`, the outcome was inactive.

In the case of `CCCCC[Si](OCC)(OCC)OCC`, the outcome was inactive.

For the molecule `CCCCCCCCCCCCCCCC(=O)OC[C@H](O)[C@H]1OC(=O)C(O)=C1O`, the AC50 is 7.84 µM (active).

For the molecule `c1ccc2[nH]ccc2c1`, the molecule was classed as inactive.
